Data reported in PubChem BioAssay.
Entries with a potency or affinity are not part of this list. The source made the active and inactive calls. Unless noted, the rule behind the calls is not given here.

Target: Calcium-dependent protein kinase 1 (Plasmodium falciparum (isolate 3D7)) (UniProt P62344)
Assay: PfCDPK1 kinase inhibitors, biochemical, TCAMS library (AID 1159585; cut-off not given, nearly all actives have IC50 up to about 0.98 µM;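 note: inhibitors leave more ATP so luminescence rises with inhibition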)
Settings: recombinant PfCDPK1, Kinase-Glo ATP depletion luminescence

Calcium-dependent protein kinase 1 (Plasmodium falciparum (isolate 3D7)), sequence (P62344 whole entry, looked up): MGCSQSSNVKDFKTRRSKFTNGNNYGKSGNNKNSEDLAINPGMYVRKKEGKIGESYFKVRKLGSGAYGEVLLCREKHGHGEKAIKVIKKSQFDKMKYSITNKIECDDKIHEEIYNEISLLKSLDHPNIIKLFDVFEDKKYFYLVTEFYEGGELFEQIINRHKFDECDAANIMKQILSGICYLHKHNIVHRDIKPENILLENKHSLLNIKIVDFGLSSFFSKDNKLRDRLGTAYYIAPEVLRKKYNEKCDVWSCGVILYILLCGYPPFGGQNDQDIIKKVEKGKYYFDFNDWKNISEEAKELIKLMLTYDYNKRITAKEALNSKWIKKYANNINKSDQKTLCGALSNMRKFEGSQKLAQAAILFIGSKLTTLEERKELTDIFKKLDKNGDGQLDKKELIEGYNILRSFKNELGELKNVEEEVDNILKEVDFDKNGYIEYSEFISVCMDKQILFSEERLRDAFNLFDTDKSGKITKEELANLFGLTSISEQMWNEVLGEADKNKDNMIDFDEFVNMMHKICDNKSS

outcome, inactive:
c1ccc2[nH]c(-c3ccc(-c4ccc(CN5CCC(N6CCCCC6)CC5)cc4)s3)nc2c1, Cc1cc(C)cc(OCC(O)CN(Cc2cc(Cl)cc(Cl)c2)C(=O)Nc2ccc([N+](=O)[O-])cc2)c1 (stereo not given), O=c1cc(NCCCNCc2cc(C(F)(F)F)ccc2F)[nH]c2ccccc12, CC(NCC(O)Cn1c2ccccc2c2ccccc21)c1ccccc1 (stereo not given), Cc1c(C(=O)N(C)C)sc2c1c(=O)n(Cc1ccccc1)c(=O)n2CC(=O)Nc1ccccc1F, C=CCC(C(=O)Nc1ccnc2ccc(OC)cc12)C1CCN(CCCCCCC)CC1 (stereo not given), Cc1cccc(NC(=O)Nc2cccc(-c3ccc(-c4nc5ccc(C(F)(F)F)cc5[nH]4)cc3)c2)c1, CCc1cc(Cc2cnc(N)nc2N)cc(CC)c1OC, CCCCCCCN(CCCCCCC)CCCC(=O)Nc1ccnc2ccc(OC)cc12, CC(C)CCNCc1ccc(OCc2cccc(COc3ccc(CNCCC(C)C)cc3I)c2)c(I)c1, CCCCCc1cc(O)c2c(c1)OC(C)(C)C=C2C1=CCN(Cc2ccsc2)CC1, Clc1cc(Nc2ncnc3sc(C#C[C@H]4CCCN4)cc23)ccc1OCc1cccnc1Cl, Oc1ccc(CCCNc2nc(NCc3cccc4ccccc34)nc(N3CCCNCC3)n2)cc1, Cc1noc(C)c1-c1ccc2c(Nc3ccccc3C(C)(C)C)c(C(=O)NCc3ccc4c(c3)OCO4)cnc2c1, CCN(CC)CCOc1ccc(C(O)(C#CC(O)(c2ccccc2)c2ccc(OCCN(CC)CC)cc2)c2ccccc2)cc1 (stereo not given), COc1ccc(-n2ncc(C(=O)N3CCC4(C3)C(=O)N(c3ccccc3)c3ccccc34)c2C)cc1 (stereo not given), O=S(=O)(Nc1cccc(CCN2CCC(N3CCCCC3)CC2)c1)c1ccc2c(c1)OCCO2, CN1CCN(CC(=O)Nc2ccc(-c3cccc(-c4nc5ccc(F)cc5[nH]4)c3)cc2)CC1, CC(C)(C)NC(=O)c1ccc(Oc2ccc(OC(F)(F)F)cc2)c(NC(=O)C(C)(C)C)c1, CCCCCN1CCCC(CNS(=O)(=O)c2cccc(C(=O)Nc3ccc(C(F)(F)F)cc3)c2)C1 (stereo not given), O=C(NCCNc1ccnc(NCc2ccc(F)cc2)n1)c1cc2ccccc2s1, NC1CCN(Cc2cccc(-c3ccc(-c4nc5ccccc5[nH]4)s3)c2)C1 (stereo not given), Cc1[nH]c(C)c(-c2ccc(OCc3cccc(C(F)(F)F)c3)nc2)c(=O)c1Br, CCSc1nnc(C2CCCN(CC(=O)Nc3cc(C(F)(F)F)ccc3Cl)C2)n1CC (stereo not given), Cc1cc(NN=Cc2cccc(F)c2)c2ccc(F)cc2n1

Target: Plasmodium falciparum protein kinase 6 (PK6, PF3D7_1337100) (UniProt Q8IDW1)
Assay: PfPK6 kinase inhibitors, biochemical, TCAMS library (AID 1159586)
Settings: recombinant PfPK6, Kinase-Glo ATP depletion luminescence

Plasmodium falciparum protein kinase 6 (PK6, PF3D7_1337100), sequence (Q8IDW1 1-305): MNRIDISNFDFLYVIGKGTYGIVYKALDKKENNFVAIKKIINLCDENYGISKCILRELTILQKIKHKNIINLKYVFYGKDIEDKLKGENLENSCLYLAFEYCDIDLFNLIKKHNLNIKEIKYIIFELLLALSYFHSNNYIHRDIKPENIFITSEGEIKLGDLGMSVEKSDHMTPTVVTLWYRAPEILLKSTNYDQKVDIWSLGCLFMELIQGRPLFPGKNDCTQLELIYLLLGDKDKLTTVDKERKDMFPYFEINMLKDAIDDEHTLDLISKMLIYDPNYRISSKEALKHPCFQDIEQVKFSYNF

outcome, inactive:
CC(C)c1ccc(NC(=O)Nc2ccc(CCNCCCc3ccccc3)cc2)cc1, CC(C)NCc1cccc(-c2cccc(NC(=O)c3cccc(Cl)c3)c2)c1, CC[C@@H]([C@@H](Cc1cc2ccccc2s1)C(=O)N[C@@H](CCCCNC(=O)OCc1ccccc1)C(=O)Nc1ccccn1)N(O)C=O, Cc1cccc2[nH]c(-c3cccc(-c4ccc(NC(=O)Nc5ccc(F)c(F)c5F)cc4)c3)nc12, C=CCNC(=O)CCCN=C(N)N, O=C(Nc1cccc(F)c1)c1ccc(C(=O)NC2CCN(CC3CCCCC3)CC2)cc1, COc1ccc(CCCc2nc(N)nc(N)c2-c2ccc(Cl)cc2)cc1, CN1CCN(CCCN(Cc2cccc(-c3ccc(CNCCc4ccccc4)cc3)c2)C(=O)c2cccs2)CC1, O=C(Nc1cccc(CN2CCN(C(=O)c3cccc(Cl)c3)CC2)c1)c1ccco1, CN1CCN(c2cccc(-c3nnc(-c4ccc(OCC(=O)NCc5ccc(C(F)(F)F)cc5)c([N+](=O)[O-])c4)o3)c2)CC1, CCn1c(-c2cc(C)on2)nc2cnc(Oc3ccc(C(=O)N4CC(=O)N(C)C4C(C)(C)C)cc3)cc21 (stereo not given), O=C(NCCCCCCNCc1ccc(-c2ccccc2)cc1)Nc1ccc(Cl)c(Cl)c1, O=C(Nc1ccc(Oc2cccnc2)cc1)C1CCN(Cc2cc(Cl)ccc2O)CC1, CN1Cc2cc(NC(=O)/C=C/c3ccccc3Cl)ccc2C(C)(C)C1, COc1ccc2c(NN=C(C)c3ccccn3)cc(C)nc2c1, c1ccc2[nH]c(-c3ccc(-c4ccc(CN5CCC(N6CCCCC6)CC5)cc4)s3)nc2c1, Cc1cc(C)cc(OCC(O)CN(Cc2cc(Cl)cc(Cl)c2)C(=O)Nc2ccc([N+](=O)[O-])cc2)c1 (stereo not given), O=c1cc(NCCCNCc2cc(C(F)(F)F)ccc2F)[nH]c2ccccc12, CC(NCC(O)Cn1c2ccccc2c2ccccc21)c1ccccc1 (stereo not given), Cc1c(C(=O)N(C)C)sc2c1c(=O)n(Cc1ccccc1)c(=O)n2CC(=O)Nc1ccccc1F, C=CCC(C(=O)Nc1ccnc2ccc(OC)cc12)C1CCN(CCCCCCC)CC1 (stereo not given), Cc1cccc(NC(=O)Nc2cccc(-c3ccc(-c4nc5ccc(C(F)(F)F)cc5[nH]4)cc3)c2)c1, CCc1cc(Cc2cnc(N)nc2N)cc(CC)c1OC, CCCCCCCN(CCCCCCC)CCCC(=O)Nc1ccnc2ccc(OC)cc12, CC(C)CCNCc1ccc(OCc2cccc(COc3ccc(CNCCC(C)C)cc3I)c2)c(I)c1, CCCCCc1cc(O)c2c(c1)OC(C)(C)C=C2C1=CCN(Cc2ccsc2)CC1, Clc1cc(Nc2ncnc3sc(C#C[C@H]4CCCN4)cc23)ccc1OCc1cccnc1Cl, Oc1ccc(CCCNc2nc(NCc3cccc4ccccc34)nc(N3CCCNCC3)n2)cc1, Cc1noc(C)c1-c1ccc2c(Nc3ccccc3C(C)(C)C)c(C(=O)NCc3ccc4c(c3)OCO4)cnc2c1, CCN(CC)CCOc1ccc(C(O)(C#CC(O)(c2ccccc2)c2ccc(OCCN(CC)CC)cc2)c2ccccc2)cc1 (stereo not given), COc1ccc(-n2ncc(C(=O)N3CCC4(C3)C(=O)N(c3ccccc3)c3ccccc34)c2C)cc1 (stereo not given), O=S(=O)(Nc1cccc(CCN2CCC(N3CCCCC3)CC2)c1)c1ccc2c(c1)OCCO2, CN1CCN(CC(=O)Nc2ccc(-c3cccc(-c4nc5ccc(F)cc5[nH]4)c3)cc2)CC1, CC(C)(C)NC(=O)c1ccc(Oc2ccc(OC(F)(F)F)cc2)c(NC(=O)C(C)(C)C)c1, CCCCCN1CCCC(CNS(=O)(=O)c2cccc(C(=O)Nc3ccc(C(F)(F)F)cc3)c2)C1 (stereo not given), O=C(NCCNc1ccnc(NCc2ccc(F)cc2)n1)c1cc2ccccc2s1, NC1CCN(Cc2cccc(-c3ccc(-c4nc5ccccc5[nH]4)s3)c2)C1 (stereo not given), Cc1[nH]c(C)c(-c2ccc(OCc3cccc(C(F)(F)F)c3)nc2)c(=O)c1Br, CCSc1nnc(C2CCCN(CC(=O)Nc3cc(C(F)(F)F)ccc3Cl)C2)n1CC (stereo not given), Cc1cc(NN=Cc2cccc(F)c2)c2ccc(F)cc2n1
